These results are taken from PubChem BioAssay (NCATS).

Results filed as inconclusive are left out. A call without a number means that no potency is given here. Activity calls are given as the source filed them. Unless noted, calls come from the whole dose curve.

Sequence of Cytochrome P450 2D6 (Homo sapiens) (P10635 whole entry, looked up): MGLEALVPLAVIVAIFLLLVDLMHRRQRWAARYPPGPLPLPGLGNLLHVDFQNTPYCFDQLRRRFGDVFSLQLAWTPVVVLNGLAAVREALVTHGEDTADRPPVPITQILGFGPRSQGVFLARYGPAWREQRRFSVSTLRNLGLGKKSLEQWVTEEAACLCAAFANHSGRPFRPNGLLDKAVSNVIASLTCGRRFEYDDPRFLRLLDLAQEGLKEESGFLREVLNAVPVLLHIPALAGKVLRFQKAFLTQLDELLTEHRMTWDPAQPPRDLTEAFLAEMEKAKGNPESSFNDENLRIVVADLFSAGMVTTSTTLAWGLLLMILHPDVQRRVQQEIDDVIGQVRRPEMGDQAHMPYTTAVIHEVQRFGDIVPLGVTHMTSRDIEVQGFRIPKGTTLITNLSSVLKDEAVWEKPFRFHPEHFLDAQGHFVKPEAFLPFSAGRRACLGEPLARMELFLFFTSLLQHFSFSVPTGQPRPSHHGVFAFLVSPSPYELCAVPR

One assay deals with Cytochrome P450 2D6 (Homo sapiens) (UniProt P10635). In words: Cytochrome P450 family 2 subfamily D member 6 (CYP2D6) small molecule antagonists: luciferase biochemical (cell-free) qHTS assay (AID 1645840; active = well fitted curve in the direction sought with a large enough effect in the repeat runs; an effect the other way counts as inactive or inconclusive; note: potency is the fitted concentration of half-maximal effect; nearly all actives have a fitted effect of over 55% in size). The note with it: P450-Glo CYP2D6 enzyme, luciferin luminescence, 1 h; series mostly up to 57.4 µM. The method, boiled down:
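P450-Glo luminescent screen: recombinant CYP2D6 enzyme–proluciferin substrate mix preincubated with compound 10 min at room temperature, then NADPH regeneration added for 1 h at room temperature. Detection reagent added for 20 min; luciferin light read as relative luminescence units.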
As to `FC(F)(F)c1ccc(N2CCNCC2)nc1Cl`, the Potency is 15.1 µM (active). Still for that read-out and setting: as for `C[C@@H](CN1CCC(n2c(=O)[nH]c3cc(Br)ccc32)CC1)NC(=O)[C@@H]1C[C@H]1c1ccccc1`, the figure is 13.5 µM (active). Still for that read-out and setting: as for `O=C(NCCN1CCC2(CC1)C(=O)NCN2c1cccc(F)c1)c1ccc2ccccc2c1`, the figure is 2.68 µM (active); as for `CN(C(=O)CN1C(=O)COc2cc(Cl)c(Cl)cc21)[C@@H](CN1CCCC1)c1ccc(-c2cccc(C(N)=O)c2)cc1`, 16.9 µM (active).

For another assay, the target named is Cytochrome P450 2C9 (Homo sapiens) (UniProt P11712). In words: Cytochrome P450 family 2 subfamily C member 9 (CYP2C9) small molecule antagonists: luciferase biochemical (cell-free) qHTS assay (AID 1645842; active = well fitted curve in the direction sought with a large enough effect in the repeat runs; an effect the other way counts as inactive or inconclusive; note: nearly all actives have a fitted effect of over 55% in size; note: potency is the fitted concentration of half-maximal effect). The note with it: P450-Glo CYP2C9 enzyme assay, luciferin luminescence; series mostly up to 57.4 µM. The gist of the method: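 Luminescence, after 20 min with luciferin detection reagent, reflected CYP2C9 turnover during a 1 h NADPH-driven reaction at 37C. Enzyme-substrate mix contained 0.4% bovine serum albumin and was preincubated with compound 10 min at room temperature.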
Sequence of Cytochrome P450 2C9 (Homo sapiens) (P11712 whole entry, looked up): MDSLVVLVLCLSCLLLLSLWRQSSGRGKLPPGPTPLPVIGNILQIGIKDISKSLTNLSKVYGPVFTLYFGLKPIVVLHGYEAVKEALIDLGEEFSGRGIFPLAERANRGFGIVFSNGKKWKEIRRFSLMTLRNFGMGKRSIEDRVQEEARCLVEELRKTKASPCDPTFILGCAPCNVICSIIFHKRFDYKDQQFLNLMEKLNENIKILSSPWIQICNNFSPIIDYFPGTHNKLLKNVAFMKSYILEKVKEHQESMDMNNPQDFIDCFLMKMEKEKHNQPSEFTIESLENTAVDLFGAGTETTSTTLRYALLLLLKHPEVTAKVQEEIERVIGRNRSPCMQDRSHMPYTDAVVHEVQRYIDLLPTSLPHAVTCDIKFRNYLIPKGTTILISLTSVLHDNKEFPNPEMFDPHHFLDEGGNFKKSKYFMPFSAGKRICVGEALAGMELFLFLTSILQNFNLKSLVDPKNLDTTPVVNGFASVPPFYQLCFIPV
With `FC(F)(F)c1ccc(N2CCNCC2)nc1Cl`, the Potency result was “inactive”. Still for that read-out and setting: with `O=C(NCCN1CCC2(CC1)C(=O)NCN2c1cccc(F)c1)c1ccc2ccccc2c1` the figure was 12 µM (active). The same measure, in the same setting: as for `CN(C(=O)CN1C(=O)COc2cc(Cl)c(Cl)cc21)[C@@H](CN1CCCC1)c1ccc(-c2cccc(C(N)=O)c2)cc1`, the figure is 13.5 µM (active).

System in another assay: not listed separately
In words: Cytotoxicity counterscreen for inhibitors of SARS-CoV-2 cell entry (AID 1645845). Note: nearly all actives have a fitted effect of over 50% in size. Note: potency is the fitted concentration of half-maximal effect. As to conditions: cell viability (SARS-CoV-2 entry assay cells); series mostly up to 57.1 µM. The method, boiled down: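 HEK293-ACE2 cells (Expi293F stably expressing human ACE2) seeded overnight, then compound for 1 h plus 48 h at 37C. Viability as ATP content by luminescence; normalized to wells with cells and media-only wells.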
As for `c1cc(-c2cnn3cc(-c4ccc(N5CCNCC5)cc4)cnc23)c2cccnc2c1`, the Potency result was “inactive”. The same measure, in the same setting: with `CS(=O)(=O)c1ccc(Oc2cc(F)cc(C#N)c2)c2c1[C@H](O)C(F)(F)C2` the entry was “inactive”; with `COc1cc(S(C)(=O)=O)ccc1Nc1nc2ccc(-c3ccc(NC(=O)[C@H](C)c4ccc(F)cc4)cc3)cn2n1`, “inactive”; with `CO[C@@H]1COCC[C@@H]1N[C@@H]1CC[C@@](C(=O)N2CCc3ncc(C(F)(F)F)cc3C2)(C(C)C)C1`, “inactive”. Same read-out and setting: as for `CC(C)N(C[C@H]1O[C@@H](n2cnc3c(N)ncnc32)[C@H](O)[C@@H]1O)C1CC(CCc2nc3ccc(C(C)(C)C)cc3[nH]2)C1` (stereo partly drawn), the entry is “inactive”; as for `CCNC1(C(N)=O)CCN(c2ncnc3c2nc(-c2ccccc2Cl)n3-c2ccc(Cl)cc2)CC1`, “inactive”. Regarding `O=C(CCc1ccc(O)cc1)c1c(O)cc(O)cc1O`, the Potency result is “inactive”. On the same count and under the same terms, with `N#Cc1ccc(COC[C@H]2O[C@@H](n3c(NCc4ccc(Cl)c(Cl)c4)nc4c(N)ncnc43)[C@H](O)[C@@H]2O)cc1` the entry was “inactive”; with `NC1CCC(N[C@@H]2C[C@H]2c2ccccc2)CC1` (stereo partly drawn), “inactive”; with `Cc1c(F)cc(C(=O)NC2CC2)cc1-c1ccc(C(=O)NCC(C)(C)C)cn1`, “inactive”. Take `OC[C@H]1O[C@@H](Oc2cc(O)cc(/C=C/c3ccc(O)cc3)c2)[C@H](O)[C@@H](O)[C@@H]1O`: the Potency result was “inactive”. Still for that read-out and setting: with `CCC(CC)CC1(C(=O)Nc2ccccc2SC(=O)C(C)C)CCCCC1` the entry was “inactive”; with `CCS(=O)(=O)N1CCC([C@@H](C)n2c(C)c(C(=O)NCc3c(OC)cc(C)[nH]c3=O)c3ccccc32)CC1`, “inactive”. The same measure, in the same setting: as for `COCCOc1ccc(N2CCN(CCn3ncc4c3nc(N)n3nc(-c5ccco5)nc43)CC2)cc1`, the entry is “inactive”; as for `COc1ccc(-c2cnc3c(-c4cccc5ncccc45)cnn3c2)cc1`, “inactive”. In the case of `CC[C@@](C)(Nc1ccnc(-c2c[nH]c3ncccc23)n1)C(=O)NCC(F)(F)F`, the Potency entry is “inactive”. The same measure, in the same setting: as for `CCCOc1ccn2c(C(C)=O)cc(-c3ccccc3S(C)(=O)=O)c2c1`, the entry is “inactive”.

On to `C=C1C(=O)OC(CCCCCCCC)C1C(=O)O` (stereo not drawn), for which the Potency entry was “inactive”.

For the molecule `Cn1nccc1Nc1nccc(-c2ccn([C@H](CO)c3ccc(Cl)c(F)c3)c(=O)c2)n1`, the Potency is 11.2 µM (active). The same measure, in the same setting: as for `COCCCc1sc(-c2ccccc2)nc1C(=O)Nc1ccccc1-c1nc2cc(CN3CCCC3)cnc2s1`, the entry is “inactive”. On the same count and under the same terms, with `Cc1cccc(Oc2cnc(=O)[nH]c2)c1` the entry was “inactive”; with `CCNCc1nc2c(N)nc3ccccc3c2n1CC(C)(C)O`, “inactive”; with `COc1cc(-c2cc(-c3ccc(N4CCNCC4)cc3)cnc2C)cc(OC)c1OC`, “inactive”. Same read-out and setting: as for `CCNC(=O)CCC/C=C\C[C@@H]1[C@@H](/C=C/C(O)CCc2ccccc2)[C@@H](O)C[C@@H]1O` (stereo partly drawn), the entry is “inactive”; as for `N#Cc1cccc(-c2c[nH]c3ncnc(N4CCOCC4)c23)c1`, “inactive”; as for `CCCCOc1nc(N)c2c(n1)N(Cc1cccc(CN3CCCC3)c1)CC(=O)N2`, “inactive”. On to `Cc1nn(C)c2c1C(c1ccc(C(F)(F)F)cc1)C(C#N)=C(N)O2` (stereo not drawn), for which the Potency entry is “inactive”.

System in the next assay: not listed separately
In words: Primary qHTS to identify inhibitors of SARS-CoV-2 cell entry (AID 1645846). Note: nearly all actives have a fitted effect of over 45% in size. As to conditions: SARS-CoV-2 pseudovirus cell entry assay, luminescence; activity change, negative = inhibition: at 57.1 µM (top of the series) unless noted; series mostly up to 57.1 µM. The gist of the method:
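Luminescence readout (Bright-Glo luciferase) 48 h after pseudoparticle addition. HEK293-ACE2 cells, 1500/well; compound pre-incubation 1 h; Normalized to spike PP and bald PP.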
As to `c1cc(-c2cnn3cc(-c4ccc(N5CCNCC5)cc4)cnc23)c2cccnc2c1`, the Potency entry is “inactive”. Still for that read-out and setting: as for `CS(=O)(=O)c1ccc(Oc2cc(F)cc(C#N)c2)c2c1[C@H](O)C(F)(F)C2`, the entry is “inactive”. Same read-out and setting: as for `CO[C@@H]1COCC[C@@H]1N[C@@H]1CC[C@@](C(=O)N2CCc3ncc(C(F)(F)F)cc3C2)(C(C)C)C1`, the entry is “inactive”; as for `CC(C)N(C[C@H]1O[C@@H](n2cnc3c(N)ncnc32)[C@H](O)[C@@H]1O)C1CC(CCc2nc3ccc(C(C)(C)C)cc3[nH]2)C1` (stereo partly drawn), “inactive”. Consider `O=C(CCc1ccc(O)cc1)c1c(O)cc(O)cc1O`, for which the activity change, negative = inhibition is -19.9%. As to `NC1CCC(N[C@@H]2C[C@H]2c2ccccc2)CC1` (stereo partly drawn), the activity change, negative = inhibition was -44.4%.

In the case of `OC[C@H]1O[C@@H](Oc2cc(O)cc(/C=C/c3ccc(O)cc3)c2)[C@H](O)[C@@H](O)[C@@H]1O`, the Potency result is “inactive”.

For the molecule `CNc1nc(C)nc(N[C@H]2CCC[C@@H](C(=O)NCc3ccc(C#N)cc3C(F)(F)F)C2)n1`, the Potency result was “inactive”. For `CCC(CC)CC1(C(=O)Nc2ccccc2SC(=O)C(C)C)CCCCC1`, the activity change, negative = inhibition was -15.2%. As to `CCS(=O)(=O)N1CCC([C@@H](C)n2c(C)c(C(=O)NCc3c(OC)cc(C)[nH]c3=O)c3ccccc32)CC1`, the Potency entry was “inactive”. Same read-out and setting: with `O=C1C(c2c(O)[nH]c3ccccc23)=Nc2ccccc21` the entry was “inactive”. For the molecule `COc1ccc2cc(OCC3(C(=O)O)CN(C(=O)c4ccc(F)cc4)C3)ccc2c1`, the activity change, negative = inhibition was -2.33%. Still for that read-out and setting: with `COCCOc1ccc(N2CCN(CCn3ncc4c3nc(N)n3nc(-c5ccco5)nc43)CC2)cc1` the figure was -15.3%. `COc1ccc(-c2cnc3c(-c4cccc5ncccc45)cnn3c2)cc1`: the Potency entry is “inactive”. The same measure, in the same setting: as for `CCN(c1cc(C#CCN2CCOCC2)cc(C(=O)NCc2c(C)cc(C)[nH]c2=O)c1C)C1CCC(N(C)CCOC)CC1` (stereo not drawn), the entry is “inactive”. `CC[C@@](C)(Nc1ccnc(-c2c[nH]c3ncccc23)n1)C(=O)NCC(F)(F)F`: the activity change, negative = inhibition was -38.3%. On to `CCCOc1ccn2c(C(C)=O)cc(-c3ccccc3S(C)(=O)=O)c2c1`, for which the Potency entry was “inactive”. Turning to `COCCCc1sc(-c2ccccc2)nc1C(=O)Nc1ccccc1-c1nc2cc(CN3CCCC3)cnc2s1`, the Potency entry was “inactive”. Consider `Cc1cccc(Oc2cnc(=O)[nH]c2)c1`, for which the activity change, negative = inhibition is -20%.

Consider `CCNCc1nc2c(N)nc3ccccc3c2n1CC(C)(C)O`, for which the activity change, negative = inhibition was -33.4%. In the case of `CCNC(=O)CCC/C=C\C[C@@H]1[C@@H](/C=C/C(O)CCc2ccccc2)[C@@H](O)C[C@@H]1O` (stereo partly drawn), the activity change, negative = inhibition is -23.1%. Turning to `N#Cc1cccc(-c2c[nH]c3ncnc(N4CCOCC4)c23)c1`, the Potency entry was “inactive”. Same read-out and setting: as for `Cc1c(-c2ccnn2C)cc(C(=O)NCc2ccc(S(C)(=O)=O)cn2)c(=O)n1-c1cccc(C(F)(F)F)c1`, the entry is “inactive”; as for `Cc1nn(C)c2c1C(c1ccc(C(F)(F)F)cc1)C(C#N)=C(N)O2` (stereo not drawn), “inactive”.
